Hits are enriched below; roughly 1.7% of the tested compounds scored in any of these assays.
RecA splice inh: Mtb RecA intein splicing inhibition. AID 2221. 0.75% of 290,000 active. P9WHJ3. inhibition, % (concentration not given with the values). cell-free RecA intein splicing, fluorescence; in the data active = inhibition above about 30%;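 note: 0% = vehicle wells and 100% = reference inhibitor control wells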
Target sequence (P9WHJ3 whole entry, looked up, canonical isoform): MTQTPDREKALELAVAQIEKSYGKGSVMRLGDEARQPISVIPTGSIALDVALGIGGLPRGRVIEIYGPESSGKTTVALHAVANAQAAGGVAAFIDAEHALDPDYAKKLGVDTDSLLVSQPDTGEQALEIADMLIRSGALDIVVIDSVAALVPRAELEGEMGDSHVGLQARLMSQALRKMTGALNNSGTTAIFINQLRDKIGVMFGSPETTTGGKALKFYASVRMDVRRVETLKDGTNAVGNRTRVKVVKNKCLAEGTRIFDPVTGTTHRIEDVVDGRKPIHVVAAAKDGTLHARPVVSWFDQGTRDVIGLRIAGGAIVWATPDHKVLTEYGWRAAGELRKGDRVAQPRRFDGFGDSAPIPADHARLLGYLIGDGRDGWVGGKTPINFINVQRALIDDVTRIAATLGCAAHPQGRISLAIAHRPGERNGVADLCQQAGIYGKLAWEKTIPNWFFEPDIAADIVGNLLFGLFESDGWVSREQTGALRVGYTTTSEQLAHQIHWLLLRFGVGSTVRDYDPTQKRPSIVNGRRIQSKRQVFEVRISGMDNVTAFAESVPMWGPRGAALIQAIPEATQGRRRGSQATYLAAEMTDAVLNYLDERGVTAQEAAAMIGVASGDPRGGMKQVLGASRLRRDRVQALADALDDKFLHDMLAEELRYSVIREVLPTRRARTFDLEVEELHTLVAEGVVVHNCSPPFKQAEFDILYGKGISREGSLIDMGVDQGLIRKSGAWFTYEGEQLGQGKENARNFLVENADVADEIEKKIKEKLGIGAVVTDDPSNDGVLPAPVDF
PriA SSB inh: inhibitors of Klebsiella pneumoniae PriA binding to SSB C-terminal tail; AID 1272365; inhibition, % at 33 µM; 0.6% of 430,000 active; AlphaScreen SSBct-PriA binding, biotinylated peptide; in the data active = inhibition mostly above about 37%, no sharp cut-off; inactive = mostly below about 20%;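 note: plate controls were negative control peptide for no effect and reference peptide for full effect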
VHR inh abs: DUSP3 (human) phosphatase inhibition; recombinant VHR phosphatase, pNPP absorbance; inhibition, % at 13.3 µM; 0.52% of 290,000 active; in the data active = inhibition above about 50%
SARS 3CLpro inh: SARS-CoV 3CLpro protease inhibition; P0C6X7; recombinant SARS-CoV 3CLpro, quenched FRET peptide cleavage; inhibition, % at 6 µM; 0.14% of 290,000 active; AID 1706; in the data active = inhibition above about 12%
CCHFV vOTU inh: CCHFV vOTU protease inhibition. AID 651958. 0.55% of 370,000 active. inhibition, % at 11.5 µM. Pep-AMC fluorescence; in the data active = inhibition above about 30%; note: 0% = vehicle wells with enzyme and 100% = no enzyme wells
GFP chromophore: counter-screen: blocks GFP chromophore formation. shares compounds with RecA splice inh. AID 434968. EC50, µM. 83% of 2,100 active. cell-free GFP chromophore formation, fluorescence; call rule not given here
Numbers without * were called inactive; · = not tested or not shown.

SMILES	RecA splice inh	PriA SSB inh	VHR inh abs	SARS 3CLpro inh	CCHFV vOTU inh	GFP chromophore
Clc1ccccc1Cn1ncc2c(N3CCC(Cc4ccccc4)CC3)ncnc21	·	-25	·	·	·	·
COc1ccc(C(=O)/C(=C/c2cccs2)c2nc3ccccc3o2)cc1	46*	16	-21	5	8	>38
COc1cccc(OCC(O)CN2C(C)(C)CC(O)CC2(C)C)c1 (stereo not drawn)	·	-9	·	·	·	·
O=C1CCCC2=C1C1(O)C(=O)c3ccccc3C1(O)O2 (stereo not drawn)	89*	-14	-1	5	13	10*
CCCCc1ccc(-n2nnc(C(=O)Nc3ccccc3)c2C)cc1	·	-5	·	·	·	·
CSc1cccc(NC(=O)Cn2c(C)nc(C(C)(C)C)cc2=O)c1	·	-1	·	·	·	·
O=C(CSc1ccc(NC(=O)c2cccc(F)c2)nn1)Nc1ccc2c(c1)OCO2	·	-15	·	·	·	·
CC1=NN(c2ccccc2)C(=O)/C1=C/c1cn(C)c2ccccc12	37*	2	12	0	3	>38
Cc1nn(-c2ccccc2)c2c1C1(C(=O)N3c4c(cccc41)C(C)CC3(C)C)C(C#N)=C(N)O2 (stereo not drawn)	49*	14	15	4	16	9.7*
CC(C)Nc1ccc(Nc2ccccc2)cc1	36*	79	·	·	3	>38
CCN(CC)C(=O)CSc1nc(N)c(NC(=O)c2ccc(Br)o2)c(=O)[nH]1	·	9	·	·	·	·
O=C(C(Cl)Cl)N1c2ccccc2OCC1c1ccccc1 (stereo not drawn)	72*	-19	7	-4	4	35*
[O-]C1=N/[N+](=C/c2ccc(Cl)c(Cl)c2)CC1	36*	-16	6	2	-4	38*
COc1ccc(/C=C/C(=O)c2ccncc2)c2ccccc12	57*	27	18	1	29	23*
CCOC(=O)c1c(CSC(=N)N)n(-c2ccccc2)c2cc(Br)c(OC(C)=O)cc12	48*	4	4	1	5	20*
CC(=O)N(Cc1ccc(F)cc1)C1=C(NCc2ccccc2)C(=O)c2ccccc2C1=O	77*	24	-20	3	·	5.9*
O=C(CCl)N1CCCC1c1ccc2c(c1)OCCO2 (stereo not drawn)	74*	-6	2	0	3	33*
CCOC(=O)c1cc(CC)sc1N=Cc1c(O)[nH]c(=S)[nH]c1=O	·	9	·	·	·	·
Cc1cccc(-c2csc3c(=O)[nH]c(N4CCC(C(=O)N[C@H]5CCc6ccccc65)CC4)nc23)c1	·	-16	·	·	·	·
Cc1cccc(NS(=O)(=O)c2ccc(C3CCCCC3)cc2)c1	10	-3	22	3	28	·
Cc1ccc(S(=O)(=O)c2nc(-c3ccco3)oc2SCc2ccccc2F)cc1	·	-3	·	·	·	·
O=C(Nc1nc(-c2ccccn2)cs1)c1ccc(I)cc1	·	39	·	·	·	·
COc1cc(-c2[nH]nc3c2C(c2ccco2)C(C#N)=C(N)O3)cc(OC)c1OC (stereo not drawn)	79*	-10	0	3	8	9.1*
O=C(CCl)N(C/C=C/c1ccccc1)c1ccc2c(c1)OCCO2	85*	-8	-15	6	-3	3*
Cc1cc(-c2nnc(NC(=O)CSc3ccc(Cl)cc3)o2)nn1C	·	-13	·	·	·	·
SMILES	RecA splice inh	PriA SSB inh	VHR inh abs	SARS 3CLpro inh	CCHFV vOTU inh	GFP chromophore
COc1cc(OC)cc(-c2noc(Cn3ccn4nc(-c5ccc(F)cc5)cc4c3=O)n2)c1	·	-10	·	·	·	·
CCn1c2ccccc2c2cc(C3C(C#N)=C(N)Oc4n[nH]c(COC)c43)ccc21 (stereo not drawn)	77*	-6	-16	4	-3	10*
CCOC(=O)c1c(CC(C)C)csc1NC(=O)CCl	52*	-7	10	3	24	>38
COc1ccc(C[C@](C)(O)CNS(=O)(=O)c2ccc(NC(=O)C(C)C)cc2)cc1	·	-11	·	·	·	·
CCSc1ccccc1C(=O)NCc1ccc(C(O)c2ccsc2)s1 (stereo not drawn)	·	0	·	·	·	·
O=C(Nc1ccc(-c2ccc(N3CCCC3)nn2)cc1)c1ccc(-n2cccc2)cc1	·	-7	·	·	·	·
COc1ccc(OC)c(NC(=O)Cc2ccc(NC3=NC4CS(=O)(=O)CC4S3)cc2)c1 (stereo not drawn)	38*	-14	-6	-3	0	>38
Cn1[nH]c(CSc2ccc(Cl)cc2)cc1=O	93*	1	17	8	1	27*
O=C(CC1CC2CCC1C2)Nc1nc(-c2ccccn2)cs1 (stereo not drawn)	·	7	13	-2	13	·
O=C(NC1CCC(Oc2cnccn2)CC1)c1ccco1 (stereo not drawn)	·	-1	·	·	·	·
O=[N+]([O-])c1ccc(N2CCCC(C(F)(F)F)C2)c2ccncc12 (stereo not drawn)	33*	5	-12	-1	13	>38
CCCc1[nH]nc2c1C(c1cn[nH]c1-c1ccc(F)cc1)C(C#N)=C(N)O2 (stereo not drawn)	81*	1	13	-1	·	7.1*
COCc1[nH]nc2c1C(c1ccc(OC)c(OC)c1)C(C#N)=C(N)O2 (stereo not drawn)	56*	10	21	-1	8	31*
O=C(Oc1ccc(N(C(=O)c2ccncc2)S(=O)(=O)c2ccc(Cl)cc2)cc1)c1ccncc1	38*	0	22	0	1	33*
Cc1noc(C)c1CCC(=O)NCC1(c2ccsc2)CCCC1	·	-28	·	·	·	·
CCOC(=O)CSc1nnc(NCC(=O)OC)c(=O)[nH]1	37*	-2	-2	-2	-3	>38
CCOC(=O)C1CCN(C(=O)c2ccc3c(c2)NC(=O)/C(=C/c2ccccc2)S3)CC1	-29	5	17	6	16	·
CN(C)CCN1C(=O)C(=O)C(=C(O)c2ccc(S(=O)(=O)N3CCOCC3)cc2)C1c1ccc(F)cc1 (stereo not drawn)	·	1	·	·	·	·
COc1ccc(S(=O)(=O)c2cnc(SCC(=O)Nc3ccc(C)cc3)[nH]c2=O)cc1OC	·	-21	·	·	·	·
[O-]C1=N/[N+](=C/c2ccccc2)CC1	81*	4	17	1	0	30*
Cn1c(=O)[nH]c(=O)c2c1nc([N+](=O)[O-])n2Cc1ccccc1	62*	0	-3	2	-3	17*
Cn1ncnc2c(=O)n(C)c(=O)nc1-2	97*	-6	·	·	·	0.09*
O=c1ccc(-c2ccccc2)nn1CCN1CCN(S(=O)(=O)c2ccccc2F)CC1	·	-9	·	·	·	·
O=S(=O)(c1ccccc1)c1ncc(C(F)(F)F)cc1O	3	-3	20	0	6	·
CSc1ccc(CNc2nc3ccccc3n3cnnc23)cc1	-2	-19	17	-3	-6	·
COC(CNC(=O)C(=O)Nc1cc(N2CCCS2(=O)=O)ccc1C)OC	·	-14	·	·	·	·
CC(=O)N(c1ccccc1)C(C)c1nc(C#N)c(C#N)nc1C (stereo not drawn)	62*	3	39	-2	-4	38*
O=[N+]([O-])c1ccc2nc(Cl)nc(-c3ccccc3)c2c1	47*	-8	9	1	2	>38

Screens (PubChem BioAssay)
